Results from the supplement of paper PMC10849652.
Of roughly 7,900 targets only a part is listed; those with a hit were picked by preference. About 0.6% of all pairs of compound and target were hits.

Columns and labels:
Assay in all cases: log2 fold change, soluble protein after heating vs DMSO (PISA); higher = thermal stabilisation; K562 cells, 10 uM, 30 min; active = over 0.2 and 3.5 SD of the protein, either way, in both replicates (recomputed)
[1] = compound: COC1=CC=C(C=C1)CN2C=CC3=C2C=C(C=C3)C(=O)NO
Outline: (§1)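 K562 cells (2×10^6 cells/mL) were treated with 10 μM compound for 30 min, and aliquots were heated for 3 min over 48°C-58°C. Pooled aliquots were extracted in PBS with 0.5% NP-40 at 4°C, and the supernatant after 21,000xg for 90 min was measured by TMTpro 16plex LC-MS/MS with channel sums equalised. Reported thermal stability, relative to control samples and from duplicates, is a log2 fold change.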

filanesib = compound: CON(C)C(=O)N1N=C(c2cc(F)ccc2F)S[C@@]1(CCCN)c1ccccc1 [filanesib]
Outline: as §1

zotarolimus = compound: CO[C@H]1C[C@@H]2CC[C@@H](C)[C@@](O)(O2)C(=O)C(=O)N2CCCC[C@H]2C(=O)O[C@H]([C@H](C)C[C@@H]2CC[C@H](n3cnnn3)[C@H](OC)C2)CC(=O)[C@H](C)/C=C(\C)[C@@H](O)[C@@H](OC)C(=O)[C@H](C)C[C@H](C)/C=C/C=C/C=C/1C [zotarolimus]
Outline: as §1

idasanutlin = compound: COc1cc(C(=O)O)ccc1NC(=O)[C@@H]1N[C@@H](CC(C)(C)C)[C@](C#N)(c2ccc(Cl)cc2F)[C@H]1c1cccc(Cl)c1F [idasanutlin]
Outline: as §1

alisertib = compound: COc1cc(Nc2ncc3c(n2)-c2ccc(Cl)cc2C(c2c(F)cccc2OC)=NC3)ccc1C(=O)O [alisertib]
Outline: as §1

[2] = compound: COc1cc2nc(-c3cc(F)ccc3O)nc(N[C@@H]3CNC[C@H]3C(C)(C)O)c2cc1OC
Outline: as §1

gefitinib = compound: COc1cc2ncnc(Nc3ccc(F)c(Cl)c3)c2cc1OCCCN1CCOCC1 [gefitinib]
Outline: as §1

[3] = compound: COc1cccc2cc(-c3nc([C@H]4CC[C@H](C(=O)O)CC4)n4ncnc(N)c34)[nH]c12
Outline: as §1

lapatinib = compound: CS(=O)(=O)CCNCc1ccc(-c2ccc3ncnc(Nc4ccc(OCc5cccc(F)c5)c(Cl)c4)c3c2)o1 [lapatinib]
Outline: as §1

pictilisib = compound: CS(=O)(=O)N1CCN(Cc2cc3nc(-c4cccc5[nH]ncc45)nc(N4CCOCC4)c3s2)CC1 [pictilisib]
Outline: as §1

Measured: log2 fold change

PTPN12 (UniProt Q05209)
inactive: [1] -0.024 | filanesib 0.04 | zotarolimus 0.041 | idasanutlin -0.021 | alisertib -0.06 | [2] 0.053 | gefitinib 0.025 | [3] -0.132 | lapatinib 0.039 | pictilisib 0.012

PIP4K2B (UniProt P78356)
Sequence of UniProt P78356 (P78356 whole entry, looked up): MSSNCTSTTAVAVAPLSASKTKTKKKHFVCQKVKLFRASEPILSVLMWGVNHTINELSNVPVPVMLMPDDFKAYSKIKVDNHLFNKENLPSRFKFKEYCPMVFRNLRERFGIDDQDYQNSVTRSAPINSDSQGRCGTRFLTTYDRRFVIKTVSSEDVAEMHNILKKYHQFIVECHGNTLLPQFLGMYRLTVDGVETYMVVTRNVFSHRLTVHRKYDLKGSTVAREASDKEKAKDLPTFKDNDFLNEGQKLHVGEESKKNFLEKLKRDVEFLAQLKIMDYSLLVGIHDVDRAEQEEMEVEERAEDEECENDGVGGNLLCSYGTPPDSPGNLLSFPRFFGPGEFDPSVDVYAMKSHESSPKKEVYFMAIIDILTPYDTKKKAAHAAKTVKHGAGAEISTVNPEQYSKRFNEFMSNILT
active: [2] 0.379
inactive: [1] 0.028 | filanesib -0.146 | zotarolimus 0.025 | idasanutlin -0.104 | alisertib -0.045 | gefitinib 0.035 | [3] 0.207 | lapatinib -0.026 | pictilisib 0.022

POLA1 (UniProt P09884)
inactive: [1] 0.053 | filanesib -0.023 | zotarolimus 0.008 | idasanutlin 0.003 | alisertib -0.053 | [2] 0.016 | gefitinib 0.015 | [3] -0.008 | lapatinib -0.005 | pictilisib 0.033

PTP4A1 (UniProt Q93096)
inactive: [1] 0.009 | filanesib -0.088 | zotarolimus 0.05 | idasanutlin 0.089 | alisertib -0.129 | gefitinib 0.033 | [3] 0.04 | lapatinib 0.024 | pictilisib 0.068
active: [2] -0.267

PIK3C3 (UniProt Q8NEB9)
inactive: [1] 0.049 | filanesib 0.221 | zotarolimus 0.016 | idasanutlin -0.055 | alisertib 0.011 | [2] 0.172 | gefitinib 0.062 | [3] 0.007 | lapatinib 0.021 | pictilisib 0.094

PPIL2 (UniProt Q13356)
inactive: [1] 0.035 | filanesib 0.012 | zotarolimus 0.05 | idasanutlin -0.032 | alisertib 0.01 | [2] 0.131 | gefitinib 0.076 | [3] -0.023 | lapatinib -0.02 | pictilisib 0.028

PMPCA (UniProt Q10713)
Sequence of UniProt Q10713 (Q10713 whole entry, looked up): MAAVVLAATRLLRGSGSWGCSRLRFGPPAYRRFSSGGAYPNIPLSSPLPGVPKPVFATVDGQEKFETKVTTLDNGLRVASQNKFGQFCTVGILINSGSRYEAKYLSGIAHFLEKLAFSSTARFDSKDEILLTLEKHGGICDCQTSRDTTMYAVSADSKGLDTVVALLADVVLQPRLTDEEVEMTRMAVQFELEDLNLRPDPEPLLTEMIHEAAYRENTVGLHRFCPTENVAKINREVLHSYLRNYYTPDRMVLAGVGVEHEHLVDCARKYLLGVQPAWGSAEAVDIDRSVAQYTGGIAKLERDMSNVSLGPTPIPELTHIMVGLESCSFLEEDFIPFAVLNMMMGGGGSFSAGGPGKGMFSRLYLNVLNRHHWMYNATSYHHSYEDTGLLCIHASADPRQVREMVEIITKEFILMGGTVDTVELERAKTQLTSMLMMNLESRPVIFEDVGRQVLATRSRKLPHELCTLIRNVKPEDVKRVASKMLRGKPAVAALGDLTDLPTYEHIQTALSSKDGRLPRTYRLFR
inactive: [1] -0.041 | filanesib 0.013 | zotarolimus 0.035 | idasanutlin -0.1 | alisertib -0.089 | [2] -0.02 | gefitinib 0.043 | [3] 0.009 | lapatinib -0.023 | pictilisib 0.018

POLR2K (UniProt P53803)
inactive: [1] -0.052 | filanesib 0.071 | zotarolimus -0.05 | idasanutlin -0.101 | alisertib -0.005 | [2] 0.134 | gefitinib -0.012 | [3] -0.213 | lapatinib 0.003 | pictilisib 0.117

PLBD1 (UniProt Q6P4A8)
Sequence of UniProt Q6P4A8 (Q6P4A8 whole entry, looked up): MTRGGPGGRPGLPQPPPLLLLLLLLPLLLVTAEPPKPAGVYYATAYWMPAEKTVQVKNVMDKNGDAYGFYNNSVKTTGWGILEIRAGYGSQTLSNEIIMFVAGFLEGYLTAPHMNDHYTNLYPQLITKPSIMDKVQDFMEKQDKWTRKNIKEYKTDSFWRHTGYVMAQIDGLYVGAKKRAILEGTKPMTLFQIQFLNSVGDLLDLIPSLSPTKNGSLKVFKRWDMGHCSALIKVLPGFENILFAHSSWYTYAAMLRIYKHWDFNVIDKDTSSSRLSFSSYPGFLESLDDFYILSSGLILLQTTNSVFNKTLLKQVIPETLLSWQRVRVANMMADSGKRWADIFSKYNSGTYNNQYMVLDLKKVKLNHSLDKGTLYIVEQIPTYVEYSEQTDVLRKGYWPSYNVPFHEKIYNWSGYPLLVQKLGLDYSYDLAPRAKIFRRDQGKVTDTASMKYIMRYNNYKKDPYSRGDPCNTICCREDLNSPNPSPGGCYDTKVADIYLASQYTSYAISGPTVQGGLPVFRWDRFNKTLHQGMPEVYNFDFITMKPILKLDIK
inactive: [1] -0.076 | filanesib -0.051 | zotarolimus -0.057 | idasanutlin 0.019 | alisertib 0.169 | [2] -0.016 | gefitinib 0.019 | [3] 0.048 | lapatinib 0.03 | pictilisib 0.039

PIP4K2C (UniProt Q8TBX8)
Sequence of UniProt Q8TBX8 (Q8TBX8 whole entry, looked up): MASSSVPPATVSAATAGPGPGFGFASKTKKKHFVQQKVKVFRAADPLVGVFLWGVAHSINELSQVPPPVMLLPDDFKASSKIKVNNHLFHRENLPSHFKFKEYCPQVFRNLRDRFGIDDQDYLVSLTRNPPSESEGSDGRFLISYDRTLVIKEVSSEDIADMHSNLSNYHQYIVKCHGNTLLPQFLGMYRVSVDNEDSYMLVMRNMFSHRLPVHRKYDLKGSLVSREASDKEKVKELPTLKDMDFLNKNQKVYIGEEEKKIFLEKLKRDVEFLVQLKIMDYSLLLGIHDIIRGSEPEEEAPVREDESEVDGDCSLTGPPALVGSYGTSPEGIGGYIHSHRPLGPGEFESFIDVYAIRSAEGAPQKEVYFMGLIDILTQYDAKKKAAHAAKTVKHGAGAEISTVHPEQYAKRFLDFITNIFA
inactive: [1] 0.058 | filanesib -0.025 | zotarolimus -0.021 | idasanutlin -0.186 | alisertib -0.021 | gefitinib 0.115 | [3] 0.684 | lapatinib -0.043 | pictilisib 0.134
active: [2] 0.866

POMP (UniProt Q9Y244)
inactive: [1] 0.175 | filanesib 0.082 | zotarolimus 0.012 | idasanutlin 0.115 | alisertib -0.153 | [2] -0.016 | gefitinib 0.076 | [3] -0.03 | lapatinib -0.022 | pictilisib 0.031

PSMD2 (UniProt Q13200)
inactive: [1] -0.036 | filanesib 0.051 | zotarolimus -0.015 | idasanutlin 0.039 | alisertib -0.089 | [2] -0.071 | gefitinib -0.043 | [3] -0.053 | lapatinib 0.077 | pictilisib -0.059

PLBD2 (UniProt Q8NHP8)
inactive: [1] -0.069 | filanesib -0.015 | zotarolimus -0.029 | idasanutlin -0.012 | alisertib -0.048 | [2] -0.007 | gefitinib 0.018 | [3] 0.041 | lapatinib -0.008 | pictilisib 0.027

PDE12 (UniProt Q6L8Q7)
active: [1] 0.359
inactive: filanesib -0.052 | zotarolimus 0.044 | idasanutlin -0.052 | alisertib -0.051 | [2] 0.014 | gefitinib -0.01 | [3] -0.003 | lapatinib -0.007 | pictilisib 0.074

PTTG1 (UniProt O95997)
inactive: [1] 0.011 | filanesib 0.052 | zotarolimus -0.077 | idasanutlin -0.011 | alisertib -0.022 | [2] -0.156 | gefitinib -0.048 | [3] -0.058 | lapatinib -0.013 | pictilisib -0.07

PCLAF (UniProt Q15004)
Sequence of UniProt Q15004 (Q15004 whole entry, looked up): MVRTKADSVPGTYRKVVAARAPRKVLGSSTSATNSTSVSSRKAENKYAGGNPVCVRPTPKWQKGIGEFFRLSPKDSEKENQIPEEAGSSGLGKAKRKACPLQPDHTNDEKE
inactive: [1] -0.115 | filanesib 0.158 | zotarolimus -0.172 | idasanutlin 0.066 | alisertib -0.035 | [2] -0.018 | gefitinib -0.057 | [3] -0.162 | lapatinib 0.033 | pictilisib -0.015

PIGG (UniProt Q5H8A4)
Sequence of UniProt Q5H8A4 (Q5H8A4 whole entry, looked up): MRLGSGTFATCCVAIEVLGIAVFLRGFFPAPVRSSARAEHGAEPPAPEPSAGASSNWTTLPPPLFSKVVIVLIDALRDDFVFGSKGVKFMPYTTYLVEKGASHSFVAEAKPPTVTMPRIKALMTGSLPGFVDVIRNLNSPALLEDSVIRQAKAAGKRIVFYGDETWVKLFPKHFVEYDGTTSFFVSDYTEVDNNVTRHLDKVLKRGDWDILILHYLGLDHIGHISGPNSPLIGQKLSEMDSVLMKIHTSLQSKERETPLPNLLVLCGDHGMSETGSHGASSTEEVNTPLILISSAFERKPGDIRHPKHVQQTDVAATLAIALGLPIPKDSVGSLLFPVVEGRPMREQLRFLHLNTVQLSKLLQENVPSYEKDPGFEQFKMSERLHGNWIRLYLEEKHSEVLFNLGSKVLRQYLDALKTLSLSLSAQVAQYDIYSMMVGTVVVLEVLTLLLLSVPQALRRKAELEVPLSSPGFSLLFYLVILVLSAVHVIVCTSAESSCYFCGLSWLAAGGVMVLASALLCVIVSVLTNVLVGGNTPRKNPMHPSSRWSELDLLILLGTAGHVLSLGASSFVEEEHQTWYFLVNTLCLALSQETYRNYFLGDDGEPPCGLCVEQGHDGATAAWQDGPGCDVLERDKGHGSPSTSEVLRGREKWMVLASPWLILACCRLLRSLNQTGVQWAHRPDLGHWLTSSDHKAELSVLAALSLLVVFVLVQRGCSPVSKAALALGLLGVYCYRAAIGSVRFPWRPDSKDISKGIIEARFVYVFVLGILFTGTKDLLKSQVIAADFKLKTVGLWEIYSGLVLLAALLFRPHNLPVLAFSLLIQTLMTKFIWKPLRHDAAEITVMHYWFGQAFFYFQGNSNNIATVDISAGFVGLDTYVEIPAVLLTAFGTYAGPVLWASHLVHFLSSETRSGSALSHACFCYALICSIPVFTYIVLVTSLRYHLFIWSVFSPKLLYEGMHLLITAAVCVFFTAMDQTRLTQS
inactive: [1] -0.01 | filanesib -0.062 | zotarolimus 0.073 | idasanutlin 0.019 | alisertib -0.048 | [2] 0.098 | gefitinib -0.122 | [3] 0.049 | lapatinib 0.046 | pictilisib 0.017

PIP4P1 isoform 2 (UniProt Q86T03)
inactive: [1] 0.089 | zotarolimus 0.004 | idasanutlin 0.002 | alisertib 0.032 | [2] -0.072 | gefitinib -0.018 | [3] -0.058 | lapatinib 0.06 | pictilisib -0.061
active: filanesib -0.32

QKI (UniProt Q96PU8)
inactive: [1] -0.004 | filanesib -0.004 | zotarolimus -0.026 | idasanutlin -0.032 | alisertib -0.077 | [2] -0.079 | gefitinib 0.019 | [3] 0.011 | lapatinib -0.007 | pictilisib -0.032

PGK2 (UniProt P07205)
Sequence of UniProt P07205 (P07205 whole entry, looked up): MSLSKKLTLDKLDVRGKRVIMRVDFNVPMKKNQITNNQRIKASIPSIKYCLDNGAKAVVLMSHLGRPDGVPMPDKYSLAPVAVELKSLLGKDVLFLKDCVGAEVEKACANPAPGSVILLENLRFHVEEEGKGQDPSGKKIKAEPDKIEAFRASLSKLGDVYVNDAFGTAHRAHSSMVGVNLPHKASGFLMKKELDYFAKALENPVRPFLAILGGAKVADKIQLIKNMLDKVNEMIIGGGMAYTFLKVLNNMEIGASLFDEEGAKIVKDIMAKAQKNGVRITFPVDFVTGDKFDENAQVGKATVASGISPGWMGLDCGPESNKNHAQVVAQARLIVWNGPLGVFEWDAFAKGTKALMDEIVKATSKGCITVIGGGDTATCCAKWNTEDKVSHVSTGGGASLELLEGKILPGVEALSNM
inactive: [1] 0.016 | filanesib -0.003 | zotarolimus -0.029 | idasanutlin 0.001 | alisertib 0.08 | [2] 0.14 | gefitinib 0.068 | [3] 0.001 | lapatinib -0.093 | pictilisib 0.041

PRKCG (UniProt P05129)
inactive: [1] -0.071 | filanesib 0.019 | zotarolimus 0.118 | idasanutlin -0.011 | alisertib -0.01 | [2] 0.098 | gefitinib -0.025 | [3] -0.17 | lapatinib 0.055 | pictilisib 0.113

PLCG1 isoform 2 (UniProt P19174)
inactive: [1] 0.104 | filanesib -0.139 | zotarolimus 0.038 | idasanutlin 0.017 | alisertib 0.05 | [2] 0.012 | gefitinib -0.047 | [3] 0.029 | lapatinib -0.003 | pictilisib 0.046

PCYT1B (UniProt Q9Y5K3)
inactive: [1] 0.005 | filanesib 0.026 | zotarolimus 0 | idasanutlin -0.029 | alisertib -0.156 | [2] 0.131 | gefitinib -0.051 | [3] 0.018 | lapatinib -0.019 | pictilisib -0.12

PRPF40A (UniProt O75400)
Sequence of UniProt O75400 (O75400 whole entry, looked up): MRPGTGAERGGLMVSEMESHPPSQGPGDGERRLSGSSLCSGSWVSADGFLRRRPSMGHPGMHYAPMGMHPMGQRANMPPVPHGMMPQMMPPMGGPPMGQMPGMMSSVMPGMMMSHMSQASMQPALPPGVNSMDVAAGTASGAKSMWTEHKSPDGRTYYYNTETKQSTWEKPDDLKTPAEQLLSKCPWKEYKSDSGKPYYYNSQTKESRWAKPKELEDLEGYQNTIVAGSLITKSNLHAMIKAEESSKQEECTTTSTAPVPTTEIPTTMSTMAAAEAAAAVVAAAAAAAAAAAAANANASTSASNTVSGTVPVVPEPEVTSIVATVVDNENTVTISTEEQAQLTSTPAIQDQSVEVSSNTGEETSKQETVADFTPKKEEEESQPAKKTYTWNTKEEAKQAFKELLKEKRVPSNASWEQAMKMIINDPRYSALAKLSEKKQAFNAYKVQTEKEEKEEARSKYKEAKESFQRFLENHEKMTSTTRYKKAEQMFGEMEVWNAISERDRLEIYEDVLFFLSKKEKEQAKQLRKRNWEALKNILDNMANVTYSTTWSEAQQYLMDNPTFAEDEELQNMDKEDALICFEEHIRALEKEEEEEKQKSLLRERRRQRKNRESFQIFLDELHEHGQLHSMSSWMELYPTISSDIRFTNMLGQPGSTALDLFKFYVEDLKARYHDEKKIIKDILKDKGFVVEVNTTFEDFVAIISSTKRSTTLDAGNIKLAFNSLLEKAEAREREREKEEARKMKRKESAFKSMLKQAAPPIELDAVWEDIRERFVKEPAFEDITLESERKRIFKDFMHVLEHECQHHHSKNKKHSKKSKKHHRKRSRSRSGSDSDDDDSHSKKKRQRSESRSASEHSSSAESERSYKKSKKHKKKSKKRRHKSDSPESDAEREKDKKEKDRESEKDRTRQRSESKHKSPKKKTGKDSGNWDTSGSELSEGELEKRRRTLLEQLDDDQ
inactive: [1] 0.082 | filanesib 0.135 | zotarolimus 0.029 | idasanutlin 0.058 | alisertib 0.024 | [2] -0.091 | gefitinib 0.042 | [3] -0.045 | lapatinib 0.018 | pictilisib -0.027

PRPF31 (UniProt Q8WWY3)
inactive: [1] 0.07 | filanesib 0.006 | zotarolimus -0.028 | idasanutlin -0.053 | alisertib 0.081 | [2] -0.393 | gefitinib 0.003 | [3] 0.024 | lapatinib 0.061 | pictilisib 0.139

PDCD6IP (UniProt Q8WUM4)
inactive: [1] 0.105 | filanesib -0.022 | zotarolimus 0.079 | idasanutlin -0.018 | alisertib 0.045 | [2] 0.022 | gefitinib 0.06 | [3] -0.118 | lapatinib -0.04 | pictilisib 0.009

POLA2 (UniProt Q14181)
Sequence of UniProt Q14181 (Q14181 whole entry, looked up): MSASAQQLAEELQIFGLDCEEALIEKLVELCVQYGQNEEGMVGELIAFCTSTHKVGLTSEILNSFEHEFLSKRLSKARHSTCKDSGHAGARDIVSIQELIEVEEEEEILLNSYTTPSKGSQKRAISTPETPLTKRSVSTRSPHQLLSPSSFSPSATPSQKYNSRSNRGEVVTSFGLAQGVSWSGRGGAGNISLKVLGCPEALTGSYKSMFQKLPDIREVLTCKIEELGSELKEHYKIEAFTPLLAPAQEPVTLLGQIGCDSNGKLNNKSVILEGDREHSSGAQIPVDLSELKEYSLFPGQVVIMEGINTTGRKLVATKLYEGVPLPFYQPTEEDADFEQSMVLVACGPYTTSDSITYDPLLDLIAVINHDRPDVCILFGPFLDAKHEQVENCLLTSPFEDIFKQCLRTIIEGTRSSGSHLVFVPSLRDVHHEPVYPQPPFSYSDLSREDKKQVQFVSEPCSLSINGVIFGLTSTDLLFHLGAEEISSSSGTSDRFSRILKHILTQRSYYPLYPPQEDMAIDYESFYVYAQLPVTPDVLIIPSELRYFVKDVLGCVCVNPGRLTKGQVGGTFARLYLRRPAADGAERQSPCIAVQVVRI
inactive: [1] 0.086 | filanesib -0.001 | zotarolimus 0.015 | idasanutlin -0.02 | alisertib 0.005 | [2] 0.046 | gefitinib 0 | [3] -0.015 | lapatinib 0.018 | pictilisib 0.051

PDE2A (UniProt O00408)
inactive: [1] 0.172 | filanesib -0.118 | zotarolimus 0.001 | idasanutlin -0.089 | alisertib -0.053 | [2] 0.134 | gefitinib -0.004 | [3] 0.027 | lapatinib -0.014 | pictilisib 0.148

PEX11B (UniProt O96011)
inactive: [1] 0.021 | filanesib -0.038 | zotarolimus -0.009 | idasanutlin -0.076 | alisertib -0.071 | [2] -0.063 | gefitinib -0.037 | [3] 0.019 | lapatinib 0.023 | pictilisib 0.004
